# Over roughly 25,000 sequences, “ln(normalized median fluorescence intensity)” has its median near 9.3; the highest 2% begin near 10. For the sample, the highest values were picked, then their nearest neighbours and some sequences at random.
# System: PF3D7_0420300 AP2 domain 1 (GST-tagged)
# Assay: gcPBM binding intensity (ln(normalized median fluorescence intensity)); higher = stronger DNA binding
# Summary of the method: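 Binding intensity is the highest Masliner-normalised natural-log median intensity over replicate spots in either probe orientation. To obtain it, GST-tagged P. falciparum DNA-binding domains made in E. coli were incubated for 1 h on an Agilent 4 × 180k array of primer-extended double-stranded 36-bp intergenic genomic probes plus negative controls. Detection used Alexa488 anti-GST antibody with scanning at 488 nm.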
row,Sequence,gcPBM binding intensity (ln)
1,AATAAATAAATATATACACACATATATATATAATAT [CACACA_site921],9.6
2,ATATATATTTATATATGTACATATTTTTGTGTATTT [XGTACX_site1183],9.55
3,TATGCACCCAGACACACACACACAACTAAAAAATAA [CACACA_site2567],9.96
4,GCATATTTTATAATTTTACACACCATATAAAATAAT [CACACA_site8904],9.51
5,CGCGCCCAGAAACACACACACACACCGATATATATA [CACACA_site5250],10.3
6,TATAAATAGAGGAAGCGTACATATATATATATATAT [XGTACX_site4993],9.34
7,CATATACATCCACATACACACATACACCCATACACA [CACACA_site5038],9.74
8,CACAGATAAATTAACACACACACACCGATATATATA [CACACA_site6049],10.2
9,AATACATACGGACACACACACACATATATATATATA [CACACA_site5884],10.2
10,TATATATAAAAATATACACACACAAATGTATATATA [CACACA_site7956],9.54
11,ATTATTACACAACGTTGTACATTTCAATATTTTTAT [XGTACX_site5096],9.52
12,TATATATATAAACACACACACACACCCAAGCGTAGC [CACACA_site4210],10.1
13,CATATTTGTGGACACACACACATATTTATATATATA [CACACA_site5887],9.75
14,TCATAATGAAAACAAGCACACATACATAAAATAAAA [CACACA_site9069],9.7
15,AATGCTATCATTAATGCACACATTTAAAATTAATAT [CACACA_site3548],9.22
16,CACATATAAATATTAACACACATAATGAGTTATATA [CACACA_site7316],9.33
17,TAAAAAATAAAAATTGCACACTAAAAAATTACGCAC [CACACA_site9129],9.48
18,AATGAAAATAAATTAACACACAATTTTAATATTGTT [CACACA_site1306],9.32
19,TGCACAAAATTATGCACACACCTAAAATTAATTTTT [CACACA_site5596],9.46
20,TTAATATAAGCAAATACACACACACCGATATATATA [CACACA_site9269],10.2
21,CCTAAATTATATTATGCACACTTAAAAATATATTTA [CACACA_site5861],9.14
22,TTAATACATTAAATATGTACTTATATATCTCAACTA [XGTACX_site3997],9.11

row,Sequence,gcPBM binding intensity (ln)
1,TATATATTGCCCTTCACACACACACCGATATATATA [CACACA_site5390],10.2
2,TATAATCATAAATACACACACATATATATATATATA [CACACA_site5224],9.54
3,TTTCCCATAGGAAAAACACACATATATTATATATAA [CACACA_site1981],9.12
4,CAGTAGTATATACTATGTACATATTTATATTATATT [XGTACX_site4964],9.22
5,ATAATCCTTAAACACACACACACACTAATAAATAAA [CACACA_site8052],10.2
6,AAAAAAAAAAAACACACACACACATACAAAATATAT [CACACA_site1448],10.3
7,TTCAAAATAAAAAATTCACACACATATATATATATA [CACACA_site8653],9.33
8,AACAAAATTGAAGGAACACACATACAGATATATATA [CACACA_site4264],9.81
9,TTATTTTTTCAAGAATGTACTTACGAATTGTCGTAT [XGTACX_site1363],8.78
10,AGATAAAATATATACACACACATAAATACGTACAAA [CACACA_site1086],10.1
11,CAAAGACACAAACACACACACACATACATACATACA [CACACA_site453],10.1
12,AACTAATAAAAAAAAAAAACATTAAACAGGACAAAT [XGTACX_negctrl_site287],9.78
13,AAAACATACATATATACACACATATATATATATATA [CACACA_site1852],9.57
14,AAAAAAAAAAAAAAAACACACATTTAGCAATCTACA [CACACA_site3706],9.32
15,TACACCCATGGACACACACACACGCATAAAAAAAAA [CACACA_site4933],9.93
16,TATATACACCCACATACACACAAATAAAAAAACACC [CACACA_site3414],9.98
17,ATAAATAATATAAATACACACTAAAAAAAATATATA [CACACA_site4456],9.7
18,GAAAAAAAAAAAAAAAAAAAAAGGAAAAAAGTGAAA [CACACA_negctrl_site996],9.21
19,AGGATATGCAGACACACACACATATAGATTTATATA [CACACA_site7100],9.73
20,CGCACTAAAAAACACACACACACACCCATATATATA [CACACA_site4152],10.3
21,TACTCCTCAATATTATGTACATATAATAGTTATAAA [XGTACX_site8551],9.23
22,TTATTATTAAGACACACACACAAAAAAAAAAAAAAA [CACACA_site6805],9.73
